Assay results from PubChem BioAssay AID485346 (Sanford-Burnham Center for Chemical Genomics, 2010).
About 10,000 (3%) of roughly 330,000 compounds were called active.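 The calls were made as follows: active = inhibition of at least 50% at 8 µM in the primary screen; inactive = the rest.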 For the sample, actives were picked, then their nearest neighbours and some compounds at random.

Target: Protein Mdm4 (Homo sapiens) + E3 ubiquitin-protein ligase Mdm2 (Homo sapiens) (UniProt O15151+Q00987)
Assay: inhibitors of human Mdm2-MdmX association, primary screen, cell-based, luminescence, split luciferase, SaOS-2, uHTS (AID 485346)
Settings: SaOS-2 split-luciferase Mdm2/MdmX complementation, at 8 µM, active compounds read high

Sequence of Protein Mdm4 (Homo sapiens) + E3 ubiquitin-protein ligase Mdm2 (Homo sapiens) (O15151 whole entry, looked up): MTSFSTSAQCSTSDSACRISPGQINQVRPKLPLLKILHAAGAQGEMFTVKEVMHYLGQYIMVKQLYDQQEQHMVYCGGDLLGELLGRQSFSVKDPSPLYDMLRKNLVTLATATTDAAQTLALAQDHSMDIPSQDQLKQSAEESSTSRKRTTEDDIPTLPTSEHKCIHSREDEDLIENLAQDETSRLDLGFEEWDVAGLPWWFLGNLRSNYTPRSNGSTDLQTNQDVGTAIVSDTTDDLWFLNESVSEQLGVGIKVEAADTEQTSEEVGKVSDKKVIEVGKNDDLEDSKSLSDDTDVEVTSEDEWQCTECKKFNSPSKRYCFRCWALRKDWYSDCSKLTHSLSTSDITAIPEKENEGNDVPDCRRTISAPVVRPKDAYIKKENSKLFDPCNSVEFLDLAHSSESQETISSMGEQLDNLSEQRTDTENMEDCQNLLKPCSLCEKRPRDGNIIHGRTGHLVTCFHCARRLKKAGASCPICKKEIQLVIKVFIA
Sequence of Protein Mdm4 (Homo sapiens) + E3 ubiquitin-protein ligase Mdm2 (Homo sapiens) (Q00987 whole entry, looked up): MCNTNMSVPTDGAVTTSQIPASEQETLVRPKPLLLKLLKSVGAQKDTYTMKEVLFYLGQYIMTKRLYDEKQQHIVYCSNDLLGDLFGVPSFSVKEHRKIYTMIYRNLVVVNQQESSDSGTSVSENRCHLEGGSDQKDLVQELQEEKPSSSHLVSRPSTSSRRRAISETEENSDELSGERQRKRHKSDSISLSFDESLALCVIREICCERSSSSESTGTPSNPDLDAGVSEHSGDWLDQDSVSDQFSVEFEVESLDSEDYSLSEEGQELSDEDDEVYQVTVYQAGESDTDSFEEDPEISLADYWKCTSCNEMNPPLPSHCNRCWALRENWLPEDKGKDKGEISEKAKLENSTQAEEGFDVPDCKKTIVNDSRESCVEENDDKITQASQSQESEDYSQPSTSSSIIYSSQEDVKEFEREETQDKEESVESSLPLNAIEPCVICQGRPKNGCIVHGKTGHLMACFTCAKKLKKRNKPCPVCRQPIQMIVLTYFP

inhibition, active:
CC[C@]1(O)C[C@@H]2CN(CCc3c([nH]c4ccccc34)[C@@](C(=O)OC)(c3cc4c(cc3OC)N(C)[C@H]3[C@@](O)(C(=O)OC)[C@H](OC(C)=O)[C@]5(CC)C=CCN6CC[C@]43[C@@H]65)C2)C1 85.9%, O=C(Nc1ccc(-c2csc(Nc3cccc(C(F)(F)F)c3)n2)cc1)c1cccc(C(F)(F)F)c1 69.4%, CS(=O)(=O)N(CC(O)Cn1c2ccccc2c2ccccc21)c1cccc2ccccc12 (stereo unspecified) 64.1%, CNC[C@H](CC1CCCCC1)NC[C@H](NCCC1CCCC1)[C@H](C)O 99.7%, CCCCN1C(=O)/C(=C/C=C2/C=Cc3ccccc3N2CC)SC1=S 64.7%, Cc1ccc(Cc2cnc(NC(=O)/C(C#N)=C/c3ccc(-c4cccc([N+](=O)[O-])c4)o3)s2)cc1 97.9%, Nc1nc(CC(=O)CSc2ccc(Cl)cc2)nc(Nc2ccc(F)cc2)n1 81%, O=C(/C=C/c1ccc(OCc2c(F)cccc2Cl)cc1)N1CCOCC1 88.9%, Cc1[nH]nc(-c2ccc(OCc3cnn(-c4ccccc4)c3)cc2O)c1Oc1ccc(Cl)cc1 68.4%, CSc1nc(N(C)NC(=O)c2cccc(C)c2)c2ccccc2n1 63%, CCN1CCN(c2ccc(S(=O)(=O)N3CCCCC3)cc2NC(=O)Cc2c(Cl)cccc2Cl)CC1 65.1%

inhibition, inactive:
O=C(COC(=O)c1ccncc1)Nc1ccc2c(c1)OCO2 -1.34%, Cn1c2ccccc2c(=O)c2c(=O)n(Cc3ccco3)c(COc3ccccc3)nc21 33.8%, N#Cc1ncc(C(F)(F)F)cc1Oc1cccnc1 -4.54%, C=CCN1CC(C)/C(=N\O)CC1C (stereo unspecified) 24.4%, CNC(=O)c1ccsc1NC(=O)c1ccc(S(=O)(=O)N2CCc3ccccc32)cc1 38%, CCC(C)(C)c1ccc(Oc2ccc(NC(=O)COC(=O)C3=COCCO3)cc2)cc1 0.755%, CC(C)C[C@H](CO)Nc1nc(N(C)c2cccc(Cl)c2)c2ncn(C(C)C)c2n1 22.9%, COCCCNC(=O)/C=C/c1ccc(OCc2c(F)cccc2Cl)cc1 -0.73%, CC(Oc1ccc(F)cc1)C(=O)Nc1cc(S(=O)(=O)N2CCOCC2)ccc1N1CCN(C)CC1 (stereo unspecified) 13.7%, CC(C)C[C@@H](CO)N1CCN(Cc2ccc(O)cc2)CCC1=O -30.6%, Cc1ccc(N2C(=O)CC(Sc3ncn[nH]3)C2=O)cc1 (stereo unspecified) 7.7%, O=C(CNS(=O)(=O)c1ccc2c(c1)OCCCO2)N1CCN(c2ccc(F)cc2)CC1 7.54%, COc1ccc(-c2nnc(SCC(=O)c3ccc4c(c3)OCCO4)o2)cc1 17.3%, CCCCN(CC)CCCNC(=O)c1ccc(CSc2nc3ccncc3[nH]2)cc1 6.18%, Cc1c(Cl)cccc1NC(=O)Nc1ccc(C(=O)N2CCCC2)cc1 41.9%, O=C(Nc1nnc(-c2ccc(F)cc2)s1)c1c(F)cccc1Cl 7.4%, Fc1ccc(N2N=C(c3cccs3)CC2c2ccco2)c(F)c1 (stereo unspecified) 2.13%, Cc1ccccc1NC(=O)CN1C(=O)N/C(=C\c2cccn2-c2cccc(C(=O)O)c2)C1=O 11.8%, COc1nnc(-c2ccc(C)c(S(=O)(=O)N(C)C)c2)c2ccccc12 13.5%, CCN([C@H](CO)C(C)C)S(=O)(=O)c1ccccc1Br 33.9%, Cc1ccc(C(C(=O)NCC2CCCO2)N(C(=O)c2snc(C(N)=O)c2N)c2ccc(C(C)C)cc2)o1 (stereo unspecified) -3.18%, O=C(Cn1ccc2cc(S(=O)(=O)N3CCCC3)ccc21)NCc1ccccc1 12.6%, Cc1ccc(-c2nnn(CC(=O)N(Cc3ccco3)C(C(=O)NC(C)(C)C)c3ccncc3)n2)o1 (stereo unspecified) -5.12%, COC(=O)c1ccc(COc2ccc(/C=N/NC(=O)C(=O)Nc3ccc(OC)cc3)cc2OC)o1 36.6%, C=CCn1c(SCC(=O)NCCCO)nc2sc3c(c2c1=O)CCC3 0.393%, CCCCOC(=O)c1ccc(N2C(=O)CC(N3CCN(C/C=C/c4ccccc4)CC3)C2=O)cc1 (stereo unspecified) 25.8%, Cc1ccc(CNC(=O)c2cc(-c3ccccc3C)n(CC3CC(c4cccc([N+](=O)[O-])c4)=NO3)n2)cc1 (stereo unspecified) 26.5%, COc1ccc(NC(=O)CN(C)C(=O)/C=C/c2cn(Cc3ccccc3)nc2-c2cccnc2)cc1 9.31%, Cc1ccc(NC(=O)c2ccc(CSc3ncnc4nc[nH]c34)cc2)c(C)c1 -2.54%, Cc1ccc(NC(=O)/C(=C/c2ccc([N+](=O)[O-])cc2)NC(=O)c2ccccc2)cc1 17.1%, Cc1nc(NC(=O)c2cccc(Cl)c2)sc1-c1csc(Nc2cccc(Cl)c2)n1 -2.75%, CC[C@H]1OC(=O)[C@H](C)[C@@H](O[C@H]2C[C@@](C)(OC)[C@@H](O)[C@H](C)O2)[C@H](C)[C@@H](O[C@@H]2O[C@H](C)C[C@H](N(C)C)[C@H]2O)[C@](C)(O)C[C@@H](C)[C@@H]2N[C@@H](COCCOC)O[C@H]([C@H]2C)[C@]1(C)O -10.6%, COc1ccc(S(=O)(=O)N(CC(=O)N/N=C/c2ccccc2C(=O)O)c2ccccc2OC)cc1 -6.42%, COCc1cc(=O)[nH]c(SC)n1 5.54%, COc1ccc(C(=O)N2CC3(C)CC2CC(C)(C)C3)cc1OC (stereo unspecified) 16.7%, COCCn1c(C)cc(C(=O)COC(=O)CNC(=O)c2ccco2)c1C 3.33%, CC(C)(C)C1CCC(C(=O)Nc2cccnc2)CC1 (stereo unspecified) 19%, O=C(O)CN(Cc1ccco1)S(=O)(=O)c1ccc(F)cc1 -22%, CCO[C@H]1OC(C(=O)O)=C[C@@H](C2CCCCC2)[C@@H]1CCCO -5.58%, Cc1ccc(C(=O)NCC(=O)NCc2cc(=O)n(C)c(=O)n2C)cc1 -0.269%, COc1ccc(CC(NC(C)=O)C(=O)NC2CCN(C(=O)c3ccc(Cl)cc3)CC2)cc1 (stereo unspecified) 7.62%, NC(=O)CSc1nnc(NC(=O)c2ccc3ccccc3c2)s1 -8.44%, Brc1cnc(N2CCCC2)nc1N1CCCCC1 -7.46%, CCc1ccc(OCC2c3cc(OC)c(OC)cc3CCN2C(C)=O)cc1 (stereo unspecified) 6.86%, CC(C)=CCc1c(O)c(CC=C(C)C)c2occ(-c3ccc(O)cc3)c(=O)c2c1O 45.8%
